Rows were chosen to be rich in hits. Some 5.3% of all compounds tested hit in one or more screens of this group.
Tau fluor counter – Counterscreen qHTS for Inhibitors of Tau Fibril Formation, Fluorescence Polarization. tau K18 P301L Alexa594 fluorescence, heparin fibrillization. Potency, µM (highest dose often 57.7 µM), inactives show top-dose activity change, negative = decrease. hit rate 0.93% among 280,000. AID 1463, 2008; further: potency means the concentration at half of the fitted maximal effect; nearly all actives have a fitted effect of over 55% in size
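Human K18 P301L tau (15 uM unlabeled plus 0.24 uM Alexa 594-labeled, final) in 100 mM sodium acetate pH 7 was mixed with compound and 20 uM heparin and incubated 6 hr at 37 C.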
KDM4E inh – qHTS Assay for Inhibitors of Human Jumonji Domain Containing 2E (JMJD2E) | JMJD2E catalytic domain, FDH-coupled NADH fluorescence (FDH is formaldehyde dehydrogenase) | hit rate 1.6% among 230,000 | Lysine-specific demethylase 4E (Homo sapiens), B2RXH2 | AID 2147, 2009 | Potency, µM (highest dose often 57.1 µM), inactives show at the highest dose activity change, negative = inhibition, hits mostly inhibitors; active means well fitted inhibition curve with a large enough effect, not every such curve was filed as active; inconclusive means small, poorly fitted or top-dose-only effect, or another doubt; inactive means no such curve, though single readings can be large or run the other way;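 further: potency means the concentration at half of the fitted maximal effect; 0% = wells with enzyme and -100% = buffer wells without enzyme; nearly all actives have a fitted effect of over 50% in size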
Target sequence (B2RXH2 1-337 limits assumed): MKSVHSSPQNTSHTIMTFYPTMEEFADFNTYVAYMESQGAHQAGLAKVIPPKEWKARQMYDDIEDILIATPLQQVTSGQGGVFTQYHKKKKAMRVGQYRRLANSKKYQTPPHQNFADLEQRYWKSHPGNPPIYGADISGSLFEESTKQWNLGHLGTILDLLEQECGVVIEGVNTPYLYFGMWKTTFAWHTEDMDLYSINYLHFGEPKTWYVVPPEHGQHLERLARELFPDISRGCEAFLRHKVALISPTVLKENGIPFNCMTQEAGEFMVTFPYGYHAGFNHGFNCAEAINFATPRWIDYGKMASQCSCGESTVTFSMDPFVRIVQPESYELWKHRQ
Coupling enz – qHTS Assay for Inhibitors of Fructose-1,6-bisphosphate Aldolase from Giardia Lamblia: Coupling assay counterscreen; coupling enzyme system counterscreen, AmpLite Red fluorescence; activity change, negative = inhibition, % at 58.2 µM, hits read low; hit rate 0.67% among 290,000; in the data active means activity change below about -30%
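Activity here indicates interference with the coupling reaction, not aldolase inhibition. Compounds at 57.5 uM final met coupling enzymes for 10 min at RT; substrate and AmpLite Red detection followed, with a 525/598 nm fluorescence read after 20 min.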
Sfp PPTase inh – qHTS Assay for Inhibitors of Bacillus subtilis Sfp phosphopantetheinyl transferase (PPTase). 4'-phosphopantetheinyl transferase ffp (Bacillus subtilis), Q9F4F7. Biochemical Sfp PPTase activity, qHTS. Potency, µM, for the others: largest response in the series, negative = inhibition, actives largely listed as inhibitors. hit rate 3.5% among 310,000. AID 1490, 2009;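 further: the enzyme is Sfp with the accession as filed and its product quenches rhodamine fluorescence; potency means the concentration at half of the fitted maximal effect; 0% = enzyme reaction without inhibitor and -100% = no enzyme wells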
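After 15 min at room temperature with compound, 15 nM Sfp received 5 uM rhodamine-CoA plus 12.5 uM BHQ-2-ybbR (50 mM Hepes pH 7.6, 10 mM MgCl2). Rate came from the fluorescence difference over 30 min, ex 525/em 598 nm.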
Tau ThT inhib – qHTS for Inhibitors of Tau Fibril Formation, Thioflavin T Binding; hit rate 2.1% among 270,000; recombinant tau K18 P301L, heparin-induced fibrillization, ThT fluorescence; Potency, µM (highest dose often 57.4 µM), for inactives: at the top dose activity, negative = inhibition, most hits filed as inhibitors; further: potency means the concentration at half of the fitted maximal effect; nearly all actives have a fitted effect of over 55% in size
Target sequence (P10636 561-689 P618L limits assumed): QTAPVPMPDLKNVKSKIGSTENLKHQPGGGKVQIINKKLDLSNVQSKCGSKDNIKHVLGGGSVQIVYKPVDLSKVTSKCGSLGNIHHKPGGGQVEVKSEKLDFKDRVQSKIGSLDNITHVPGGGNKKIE
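ThT emission at 510 nm, taken 1 hr after adding 30 uM dye, quantifies aggregates formed when 20 uM heparin acts on human tau K18 P301L for 6 hr at 37 C.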
Tau fibril FP – qHTS for Inhibitors of Tau Fibril Formation, Fluorescence Polarization. Potency, µM (highest dose often 57.7 µM), inactives show at the highest dose activity, negative = inhibition, usual class: inhibitors. K18 P301L tau heparin fibrillization, Alexa594 FP, 6 h. Microtubule-associated protein tau (Homo sapiens), P10636. hit rate 0.39% among 280,000; further: potency means the concentration at half of the fitted maximal effect; nearly all actives have a fitted effect of over 55% in size
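Steps: dispense K18 P301L tau (15 uM plus 0.24 uM Alexa 594 tracer, final) in pH 7 sodium acetate; add compound; add heparin (20 uM final); incubate 6 hr, 37 C; add ThT (30 uM final); after 1 hr ambient, read FP.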
* hit, by the source's call; ? = inconclusive; nt = no result given; ! = a repeat was not active; [ ] = dose if it differs, or a comment. Unless noted, the call rests on the fitted dose curve; in most records, active means well fitted curve in the direction sought with a large enough effect; inconclusive means small, poorly fitted or top-dose-only effect, or another doubt; inactive means no such curve, though single readings can be large; an effect the other way counts as inactive or inconclusive. Unless noted, on the % scale 0 is the no-effect control and ±100 the full control effect.

SMILES	Tau fluor counter	KDM4E inh	Coupling enz	Sfp PPTase inh	Tau ThT inhib	Tau fibril FP
COc1ccc(S(=O)(=O)Nc2ccccc2-c2nnn(CC(=O)Nc3ccccc3OC)n2)cc1	?	0.3%	-0.9	26.2%	15.8%	?
CN1CCC(=NNc2ncnc3sc4c(c23)CCCC4)CC1	-19.1%	-25.7%	-5.2	10µM*	?	-10.0%
CCC/C=C1/CCCOC(C(=O)NCc2ccccn2)(C(F)(F)F)C1 (stereo unspecified)	nt	nt	0.9	10.7%	nt	nt
Cc1ccc(-c2cc(C(=O)Nc3ccccn3)c3ccccc3n2)o1	-12.0%	?	0.1	22.4µM*	?	-9.4%
Cc1cc(N2CCN(C)CC2)nc2ccc(NC(=O)c3cccnc3Cl)cc12	-16.6%	-13.6%	-2.3	8.5%	?	-5.1%
O=Cc1cc(N=Nc2ccccc2Cl)ccc1O	?	5.9%	8.7	-13.5%	12.6µM*	?
CCCCC(CC)C/C=C1\CC(C(=O)OCC)Oc2ccccc21 (stereo unspecified) (tested in a mixture with another compound)	?	nt	-2.9	9.7%	-22.2%[81.4 µM]	-7.1%[81.3 µM]
O=C(CCCN1C(=O)/C(=C\c2ccco2)SC1=S)Nc1ccc2ccccc2c1	?	-3.0%	-9.1	?	?	-3.2%
Cc1ccc(C(=O)NNC(=O)CSc2nc(N)cc(N)n2)cc1	-9.3%	1.3%	-2.0	31.6µM*	-10.9%	-4.3%
CCn1c2ccccc2c2cc(/C=N/NC(=O)c3ccc(O)cc3)ccc21	10µM*[quencher]	-1.3%	-0.7	7.5%	?	?
CCOc1ccccc1Nc1nc(-c2sc(NC(=O)c3ccccc3)nc2C)cs1	?	?	-1.7	1.5%	?	3.4%
CCCCCCCCCCCCC/C=C/[C@@H](O)[C@H](CO)NC(=O)CCCCCCCCCCCCCCC	4.7%	0.2%	2.0	-4.3%	0.6%	-2.6%
CC(=O)c1ccc2c3c(cccc13)CC2	-3.1%	?	0.6	5.8%	-10.8%	4.2%
Nc1scc2c(C(=O)N/N=C/c3ccc(Cl)cc3)nn(-c3ccccc3)c(=O)c12	?	6.7%	-47.8*	14.1µM*	11.2µM*	?
COc1ccc(-c2cc(C(F)(F)F)nc(SCC(=O)NCCc3ccc(OC)c(OC)c3)n2)cc1	-12.5%	nt	nt	nt	-3.0%	-7.5%
N#C/C(=C(/O)c1ccc([N+](=O)[O-])o1)c1nc2ccccc2[nH]1	?	3.0%	-1.7	4.9%	7.08µM*	5.4%
Cc1ccc(C)c(OCCn2c(-c3ccc(Cl)cc3)nc3ccccc3c2=O)c1C	-7.2%	nt	nt	nt	-1.6%	1.2%
Cc1nc(C)c(CC(=O)N2CCc3c([nH]c4ccccc34)C2c2ccccn2)s1 (stereo unspecified)	-6.2%	?	-5.9	-8.7%	-15.2%	-2.3%
C#C[C@]1(O)CC[C@H]2[C@H]3[C@H](CC[C@@]21C)C1=C(CC(=O)CC1)C[C@@H]3C	nt	nt	nt	13.9%	nt	nt
COCCNC(=S)N=Nc1c(O)[nH]c2c(C)cc(C)cc12	-9.8%	-0.1%	0.9	-27.1%	?	0.9%
CCOc1cccc(=O)c2c(C)n(CC(=O)c3ccccc3)c(C)c12	-10.6%	-5.0%	-3.2	-24.1%	?	-2.6%
Cc1ccc(CN(C(=O)COc2ccccc2Cl)c2ccccn2)o1	-6.5%	nt	nt	nt	-0.9%	1.9%
CC(C)(C)c1csc(NC(=O)Cn2cnc3ccccc3c2=O)n1	-9.2%	0.5%	1.6	20µM*	1.2%	-2.5%
O=C(/C=C/c1ccc(O)c(O)c1)O[C@@H]1C[C@@](O)(C(=O)O)C[C@H](O)[C@@H]1O	-3.5%	?	1.1	50.1µM*	-5.3%	-5.0%
COc1ccc(-c2c(-c3ccc(OCC(=O)NN)cc3O)n[nH]c2C(F)(F)F)cc1	22.4µM*[quencher]	-5.8%	-8.0	-15.8%	?	?
SMILES	Tau fluor counter	KDM4E inh	Coupling enz	Sfp PPTase inh	Tau ThT inhib	Tau fibril FP
CC[C@H](C)[C@H](NC(=O)[C@H](Cc1ccc(O)cc1)NC(=O)[C@@H]1CCCN1C(=O)[C@@H](N)CCCN=C(N)N)C(=O)N[C@@H](CC(C)C)C(=O)O	nt	nt	-0.1	23.6%	nt	nt
COc1cc(OC)cc(-c2nc3nc(C)c(CCC(=O)Nc4cc(C)cc(C)c4)c(C)n3n2)c1	-17.1%	nt	nt	nt	?	3.0%
O=C(N/C(=C/c1ccco1)C(=O)N1CCCC1)c1cccs1	3.1%	-20.4%	-18.3	31.6µM*	3.7%	-11.6%
O=c1c(-c2cccc(F)c2)nc2cncnc2n1C1CC1	nt	nt	2.3	16.7%	nt	nt
O=C(c1cnc(N2CCN(c3ncccn3)CC2)c2ccccc12)N1CCN(c2ncccn2)CC1	-2.1%	-9.8%	2.7	0.2%	-18.2%	0.9%
CC(=O)N1/C(=C/c2ccc(N(C)C)cc2)C(=O)c2ccccc21	10µM*[quencher]	-3.8%	-2.5	-25.9%	10µM*	-12.3%
Cc1cc(C)c(C#N)c(=N)o1	-12.1%	?	0.4	14.1µM*	?	-16.6%
O=C(c1ccc([N+](=O)[O-])cc1[N+](=O)[O-])n1cnc2ccccc21	-19.4%	0.7%	-20.1	79.4µM*	-11.4%	-1.8%
COc1ccc(N2C(=O)C(Cl)=C(Nc3c(C)n(C)n(-c4ccccc4)c3=O)C2=O)cc1	-17.0%	-10.1%	-4.3	44.7µM*	?	-8.5%
COc1ccc(CCNC(=O)c2cnc3sc(N4CCCC4)nn3c2=O)cc1OC	12.1%	nt	nt	nt	7.4%	5.9%
COc1ccc(NC(=S)NCCN2CCC(C)CC2)cc1Cl	-6.3%	7.6%	-47.1*	2.51µM*	-4.3%	-2.1%
CCOc1ccccc1CNC(=O)C1CCN(C(=O)N2CCOc3ccc(Cl)cc32)CC1	?	nt	nt	nt	31.6µM*	?
CCN1CCN(CCNC(=O)c2ccc(/C=C3\Sc4ccccc4N(Cc4ccccc4F)C3=O)cc2)CC1	-6.1%	?	0.7	79.4µM*	?	-20.3%
COc1ccc(O)c(/C=N/N=C2/C(=O)Nc3ccccc32)c1	-12.4%	-3.2%	0.1	5.2%	?	2.5%
CCOC(=O)c1c(-c2ccc(-c3ccccc3)cc2)csc1NC(=O)C1C2CCC(O2)C1C(=O)O (stereo unspecified)	-9.8%	?	11.1	50.1µM*	?	?
c1cncc(-c2nc(NCc3ccc4c(c3)OCO4)c3ccccc3n2)c1	?	-7.9%	-0.7	44.7µM*	?	?
Cc1cc(N2CCN(C)CC2)nc2ccc(NC(=O)Nc3ccccc3Br)cc12	12.6µM*[quencher]	nt	nt	nt	12.6µM*	?
Cc1ccc(C2CC(=O)Oc3ccc(C(C)(C)C)cc32)cc1 (stereo unspecified)	-8.8%[81.3 µM]	nt	-3.9	2.3%	-5.2%[81.4 µM]	-7.5%[81.3 µM]
